IL-1B inflam inh: inflammasome signaling inhibition, IL-1 beta readout. AID 743279. THP-1 LPS/ATP IL-1B secretion, AlphaLISA, 16 h; active compounds read low. activity change, % at 57.5 µM. hit rate 4.7% among 360,000; in the data active = activity change below about -50%; inconclusive = mostly about -30% to -49%
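Secreted IL-1B measured by AlphaLISA bead assay after 16 h compound exposure of THP-1 cells; compounds (final up to 57.5 uM) added 1 h before LPS (250 ng/mL) and ATP (1.25 mM) stimulation; lower signal means less secretion.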
ClpP mod: qHTS Assay for Activators of ClpP; ATP-dependent Clp protease proteolytic subunit (Bacillus subtilis (strain 168)), P80244; purified B. subtilis ClpP, FRET peptide cleavage, 20 min; Potency, µM (doses to about 57.5 µM); hit rate 1.9% among 340,000; active = well fitted falling curve with a large enough effect; inconclusive = small, poorly fitted or top-dose-only effect; inactive = no such curve, though single readings can be large or run the other way; note: the source files actives as falling curves though it sought activators and does not explain the sign; nearly all actives have a fitted effect of over 65% in size
Target sequence (P80244 whole entry, looked up): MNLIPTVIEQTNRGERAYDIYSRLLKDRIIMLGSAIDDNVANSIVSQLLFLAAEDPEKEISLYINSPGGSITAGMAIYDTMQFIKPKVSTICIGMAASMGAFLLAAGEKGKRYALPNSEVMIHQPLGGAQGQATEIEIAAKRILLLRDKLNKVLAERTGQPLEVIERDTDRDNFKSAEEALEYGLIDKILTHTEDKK
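FRET quenching reversal measured ClpP activation: 10 microg/mL B. subtilis ClpP at pH 8 with the FRET-FV decapeptide, read at 430 nm after 320 nm excitation. The 20-min minus 0-min signal was scaled between DMSO/no-enzyme wells and ADEP (5.8 microM final).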
TDP1 cell CPT: growth inhibition of DT40 Tdp1-/-;hTDP1 cells with camptothecin (screen for TDP1 inhibitors). Potency, µM (doses to about 46.2 µM), most hits filed as inhibitors. chicken DT40 Tdp1-/-;hTDP1 cells + 20 nM CPT, ATP luminescence, 48 h. hit rate 12% among 420,000; note: nearly all actives have a fitted effect of over 55% in size
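Chicken DT40 Tdp1-/- cells complemented with human TDP1, 400 cells/well, exposed to compounds plus 20 nM camptothecin for at least 48 h at 37 C; viability read as ATP content by CellTiter-Glo luminescence.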
D3 antag: D3 dopamine receptor (human) antagonism; D3R cells, DiscoveRx beta-arrestin luminescence, antagonist mode; active compounds read low; max response, negative = inhibition, %; hit rate 2.5% among 360,000; in the data active = max response below about -50%; inconclusive = no clear call, values can overlap the other calls
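Cells expressing the human receptor were seeded at 1500 cells/well, incubated overnight at 37 degrees C in 5% CO2, then exposed to library compounds with dopamine controls for 90 minutes at 37 degrees C before luminescent detection.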
DT40 TDP1 no CPT: qHTS for Inhibitors of human tyrosyl-DNA phosphodiesterase 1 (TDP1): qHTS in cells in absence of CPT | hit rate 15% among 420,000 | AID 686978, 2013 | DT40 Tdp1-/- hTDP1 cells, no CPT, ATP luminescence, 48 h | Potency, µM (series often up to 46.2 µM), usual class: inhibitors; note: nearly all actives have a fitted effect of over 55% in size
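Growth of hTDP1-complemented DT40 Tdp1-knockout cells is measured by ATP luminescence after at least 48 hr compound exposure at 37 °C, with DMSO substituting for the 20 nM CPT used in the parallel screen.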
D3 ag: D3 dopamine receptor (human) agonism; hit rate 0.58% among 410,000; D3R DiscoveRx beta-arrestin cells, luminescence, 90 min; max activation, %; AID 652048; P35462; in the data active = max activation above about 30%
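Cells at 1500/well, incubated overnight, then treated with pinned compounds (dopamine as control) for 90 min at 37 degrees C. DiscoveRx reagent added for 30 - 60 minutes at room temperature; luminescence read.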
Hits are given with their value; n = inactive; u = inconclusive; x = no result given. This is a sample that favours compounds with a hit; in the whole collection about 21% have one here. Unless noted, calls come from the whole dose curve; as a rule, active = well fitted inhibition curve with a large enough effect; inconclusive = small, poorly fitted or top-dose-only effect; inactive = flat fitted curve, though single readings scatter.

SMILES	IL-1B inflam inh	ClpP mod	TDP1 cell CPT	D3 antag	DT40 TDP1 no CPT	D3 ag
CC(=O)c1ccc(N2CCN(C(=O)c3ccc(OCc4c(C)noc4C)cc3)CC2)cc1	n	n	u	n	u	n
Cc1c(C(=O)NCc2cccnc2)sc2ncn(CC(=O)N3CCCCC3C)c(=O)c12 (stereo not drawn)	n	n	n	n	n	n
CCOC(=O)C1(CCc2ccccc2)CCN(Cc2cccc3nccnc23)CC1	u	n	21µM	u	16µM	n
NC(=O)C1CCN(c2nc(-c3ccccc3)nc3ccccc23)CC1	-54	n	n	n	n	n
CC(=O)N1CCCc2cc(S(=O)(=O)N(C)CC(=O)Nc3ccc(C(C)C)cc3)ccc21	x	n	18.4µM	x	23.1µM	n
O=C1NC(Cc2ccc(O)cc2)c2nc3ccc(F)cc3c(=O)n2-c2cc3ccccc3cc21 (stereo not drawn)	n	n	u	n	26µM	n
CCC(C)(C)C1CCc2[nH]nc(C(=O)NC3CCCC3)c2C1 (stereo not drawn)	u	n	16.4µM	n	u	n
O=C(CCN1CCOCC1)Nc1ccc(Cl)cc1	n	n	n	n	n	n
CCN(CC)C(=O)N1CCC(NC(=O)c2ccc(C(C)(C)C)cc2)CC1	n	n	u	n	23µM	n
Clc1ccc(Cn2cnc3ccccc32)cc1	n	u	u	n	u	n
CCC(C)Sc1ccc([C@@H]2[C@H]3C(=O)N(C)C(=O)[C@H]3[C@]3(C(=O)OC)CCCN23)cc1 (stereo partly drawn)	n	n	u	n	14.6µM	n
COc1ccc(C(C(=O)NCc2ccccc2)n2c(-c3ccncc3)nc3ccccc32)cc1 (stereo not drawn)	n	n	u	n	u	n
O=C(CN1CCN(C2CCCCC2)CC1)Nc1ccc(Br)cc1	n	x	n	-53	n	n
CCn1cc(C(=O)NCCCO)c(=O)c2cc(F)c(N3CCN(C)CC3)cc21	n	n	n	n	n	n
Cn1cc(C(=O)NCCc2ccc(Cl)cc2)c(=O)c2cc(S(=O)(=O)N3CCCCC3)ccc21	x	n	n	x	n	n
Cc1ccc(NC(=O)N2CCN(c3ccc(Cl)c(Cl)c3)CC2)cc1	x	n	u	x	3.26µM	n
Cc1nc(C(N)=O)c(N)n1CCc1ccccc1	n	n	n	n	n	n
Nc1nnc2cc(Cl)ccc2n1	u	x	u	n	n	n
CCc1nc(Nc2ccc(O)cc2)c2oc3ccccc3c2n1	-89	x	u	n	u	n
CCOC(=O)N1CCN(C(=O)c2cc(-c3ccc(F)cc3)[nH]c2C)CC1	n	n	u	n	20.6µM	n
COc1ccc(C(=O)Nc2ccc(-c3ccc(C)o3)cc2)cc1S(=O)(=O)N1CCOCC1	n	n	u	n	21µM	n
CCCNC(=O)C1(C)CCCN(Cc2csc(-c3ccccc3)n2)C1 (stereo not drawn)	u	n	u	-66	21µM	45
NC(=O)c1ccc(Oc2ccc(C(N)=O)cc2)cc1	n	x	n	n	n	n
NC(=O)c1ccc[n+](Cc2ccc(-c3ccccc3)cc2)c1	n	n	n	n	n	n
Cc1c(C(=O)NCc2cccc([N+](=O)[O-])c2)sc(=O)n1Cc1cccc(F)c1	u	n	u	n	n	n
COc1ccc(OCC(O)CN2CCCC2)cc1 (stereo not drawn)	n	n	n	n	n	n
Cc1ccc(C(=O)OCC(=O)Nc2c(Cl)cc(S(N)(=O)=O)cc2Cl)o1	n	n	n	n	n	n
c1ccc2c(c1)NC1(CCCC1)n1c-2nc2ccccc21	-79	n	u	n	u	n
CC(C)(C)c1ccc(S(=O)(=O)N2CCN(CC(O)COCC3CCCO3)CC2)cc1 (stereo not drawn)	n	n	n	n	n	n
COc1ccc(NC(=O)CN(C)CC(=O)c2[nH]c(C)c(C(C)=O)c2C)cc1	n	n	u	n	u	n

From PubChem
